{
  "source": "PubChem BioAssay (EPA / NIEHS)",
  "note": "Calls of active or inactive are those of the source. The calls were made as follows: active = hit-call score of the fitted dose curve at least 0.9, where 1 is the maximum; inactive = score below 0.9.",
  "data": [
    {"read-out": "Urokinase-type plasminogen activator receptor (uPAR), PLAUR (gene 5329)", "experiment": "BSK_CASM3C_uPAR: BioMAP Diversity Plus: CASM3C Assay for Urokinase-type plasminogen activator receptor (uPAR) Biomarker Activity (AID 2283054);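 also: cell-surface uPAR protein level quantified by ELISA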", "details": "primary human coronary artery smooth muscle cells; actives raise or lower the signal", "values": [
      {"smiles": "Cc1ccc(-c2cc(C(F)(F)F)nn2-c2ccc(S(N)(=O)=O)cc2)cc1", "AC50": "30.4 µM (active)"},
      {"smiles": "O=C1O[C@H]([C@H](O)CO)C(O)=C1O", "outcome": "inactive"},
      {"smiles": "CCCCc1nc2cccnc2n1Cc1ccc(-c2ccccc2-c2nnn[nH]2)cc1", "outcome": "inactive"},
      {"smiles": "CCCC(=O)O", "outcome": "inactive"},
      {"smiles": "CCCCOC(=O)CCCCC(=O)OCCCC", "outcome": "inactive"},
      {"smiles": "CC(C)NCC(O)c1ccc(O)c(O)c1", "note": "(configuration not stated)", "outcome": "inactive"},
      {"smiles": "Cn1cnc2c1c(=O)[nH]c(=O)n2C", "outcome": "inactive"},
      {"smiles": "O=C(Oc1ccccc1)c1cccc(C(=O)Oc2ccccc2)c1", "outcome": "inactive"},
      {"smiles": "O=C(O)c1[nH]n(-c2ccc(S(=O)(=O)O)cc2)c(=O)c1N=Nc1ccc(S(=O)(=O)O)cc1", "outcome": "inactive"},
      {"smiles": "CCCCC(CC)CO", "note": "(configuration not stated)", "outcome": "inactive"},
      {"smiles": "CCc1cc(C2=C(C(=O)O)N(c3ccccc3C(F)(F)F)S(=O)(=O)c3ccccc32)cc2c1OCO2", "outcome": "inactive"},
      {"smiles": "O=C(N[C@@H](c1ccccc1)[C@@H]1CCCCN1)c1cccc(C(F)(F)F)c1Cl", "outcome": "inactive"},
      {"smiles": "CCC(C)N(C)C(=O)c1cc2ccccc2c(-c2ccccc2Cl)n1", "note": "(configuration not stated)", "outcome": "inactive"},
      {"smiles": "CCCCCCCCCCCCCCOS(=O)(=O)O", "outcome": "inactive"},
      {"smiles": "CCCCCCCC(=O)OC", "outcome": "inactive"},
      {"smiles": "CC(C)c1cccc(C(C)C)c1NC(=O)NS(=O)(=O)c1cc(C(C)(C)O)co1", "outcome": "inactive"},
      {"smiles": "CCN(CC)CCOc1ccc(C(=C(Cl)c2ccccc2)c2ccccc2)cc1", "AC50": "31.1 µM (active)"},
      {"smiles": "c1ccc2occc2c1", "outcome": "inactive"},
      {"smiles": "CCCCCCC(C=O)=Cc1ccccc1", "outcome": "inactive"},
      {"smiles": "COC(=O)CCC(=O)OC", "outcome": "inactive"},
      {"smiles": "COC(=O)CCCC(=O)OC", "outcome": "inactive"},
      {"smiles": "CN(C)C(=O)NC1(c2ccccc2)CCN(CC[C@@]2(c3ccc(F)c(F)c3)CN(C(=O)c3ccccc3)CCO2)CC1", "outcome": "inactive"}
    ]}
  ]
}
